FBW7 activator: activators of human E3 ligase FBW7 | AlphaScreen FBW7–phospho-cyclin E peptide binding, activator screen | hit rate 0.13% among 650,000 | normalized activity (activation), % at 26.1 µM; in the data active = normalized activity above about 1.9%;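 note: purified mutant Fbw7 with reduced substrate affinity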
MITF primary: inhibitors of human MITF; AlphaScreen MITF homodimerization, bead proximity signal; O75030; hit rate 0.91% among 650,000; AID 1259374; inhibition, % at 2.6 µM; in the data active = inhibition above about 50%;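 note: 0% = vehicle wells with protein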
TEAD-YAP inh: TEAD-YAP interaction inhibition. HEK-TIYL cells, TEAD-Gal4/YAP UAS-luciferase luminescence. inhibition, % at 9.12 µM. hit rate 1.4% among 640,000. AID 1259422; in the data active = inhibition above about 32%;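 note: 0% = median of test compound wells and 100% = reference inhibitor wells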
GPR151 activ: activates the human receptor GPR151. AID 1508602. activation, % at 11.2 µM. hit rate 1% among 650,000. PathHunter beta-arrestin GPR151 cells, luminescence; in the data active = activation above about 4.9%;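 note: 0% = median of compound wells and 100% = cells with positive control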
Target sequence (Q8TDV0 whole entry, looked up): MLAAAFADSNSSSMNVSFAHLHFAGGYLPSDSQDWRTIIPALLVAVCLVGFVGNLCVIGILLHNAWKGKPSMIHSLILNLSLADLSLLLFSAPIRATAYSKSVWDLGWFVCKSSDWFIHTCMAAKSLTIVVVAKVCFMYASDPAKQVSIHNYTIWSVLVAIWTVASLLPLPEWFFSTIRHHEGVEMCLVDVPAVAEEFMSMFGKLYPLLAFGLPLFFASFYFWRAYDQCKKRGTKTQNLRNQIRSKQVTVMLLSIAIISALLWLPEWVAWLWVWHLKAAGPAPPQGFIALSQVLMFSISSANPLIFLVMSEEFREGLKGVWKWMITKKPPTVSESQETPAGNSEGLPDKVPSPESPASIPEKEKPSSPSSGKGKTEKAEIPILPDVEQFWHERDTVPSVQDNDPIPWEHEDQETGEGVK
* hit, by the source's call. An excerpt weighted towards active compounds, which were near 3.4% of everything screened.

SMILES | FBW7 activator | MITF primary | TEAD-YAP inh | GPR151 activ
COc1ccc(C(=O)[C@@H]2[C@@H](c3ccc(OC)cc3)C(C#N)(C#N)[C@H]3C=Cc4ccccc4N23)cc1 | 0 | 21 | 63* | 3
Cc1cc(C)nc(SCc2ccccc2Cl)n1 | 2.2* | 18 | -12 | -1
O=C(Cc1n[nH]c(=O)c2ccccc12)OCC(=O)c1ccc2c(c1)OCCO2 | 0 | 3 | 50* | -2
COc1cccc(CN(C)CCc2ccccn2)c1OC | 0 | 41 | -2 | -1
Cc1ccc(CN2C(=O)C(=O)c3cc([N+](=O)[O-])ccc32)cc1 | 0 | 3 | 66* | 0
CC1CCCN(C(=O)c2ncn[nH]2)C1 (configuration not stated) | 0 | -8 | 3 | -1
COc1cccc(NC(=O)CSC2=C(C#N)C(c3cccs3)CC(=O)N2)c1 (configuration not stated) | 0 | -11 | 40* | 1
Cc1ccc(-c2c3c(nc4sc(C(N)=O)c(N)c24)CCCC3)cc1 | 0 | -16 | -7 | 1
COc1ccccc1Oc1ccc(N)cc1 | 0 | 6 | -3 | 0
Cc1cc(C)n2nc(N)nc2n1 | 0 | 8 | 3 | 0
Cc1ccc(C(CNS(=O)(=O)c2cccc3ccccc23)N2CCOCC2)cc1 (configuration not stated) | 0 | 4 | 7 | -1
COc1ccccc1NC(=O)Cn1cnc2sc(C(=O)Nc3ccc(C)c(F)c3)c(C)c2c1=O | 1.9* | 12 | -12 | -1
CC(=O)N1CCN(c2ccc(NC(=O)COc3ccc(C)cc3)cc2)CC1 | 0 | 10 | -1 | -1
Oc1ccc(/C=N/Nc2nnc3c(n2)[nH]c2ccccc23)c(O)c1O | -1 | 111* | -10 | 0
CCC(C)OC(=O)C1=C(C)NC2=C(C(=O)CC(c3ccccc3)C2)C1c1cccc2ccccc12 (configuration not stated) | 2.2* | 6 | 9 | 0
C#CCn1nc(CC)n2c(cc3sccc32)c1=O | 0 | 2 | 9 | 0
COc1cccc(C2=NOC(C(=O)Nc3cc(Br)ccc3O)C2)c1 (configuration not stated) | 0 | 5 | -11 | -1
COc1cc(/C=N/NC(=O)CC2(C)OCCO2)ccc1O | 0 | 0 | -3 | -1
O=C(Nc1nc2ccccc2[nH]1)c1ccccc1Cl | 0 | 3 | 83* | -11
CC(C)c1ccc(C(NC(=O)C2CCCCC2)c2ccc3cccnc3c2O)cc1 (configuration not stated) | 1 | 5 | 19 | 2
OC1CCCN(c2ncn(-c3ccc(Nc4nccc(-c5cccc(N6CCOCC6)c5)n4)cc3)n2)C1 (configuration not stated) | 1 | -10 | 83* | 0
CC1CCN(c2nc3ncccc3nc2-c2ccccc2)CC1 | 2.1* | 11 | -1 | 0
CCCCOC(=O)CSC1=C(C#N)C(c2cccc(Cl)c2)CC(=O)N1 (configuration not stated) | 0 | 11 | 45* | 0
Cc1c(O)ccc(C(=O)CN2CCN(c3ccccc3)CC2)c1O | 0 | 8 | -1 | 0
Nc1ccc(S(=O)(=O)O)c2cccc(O)c12 | -1 | 71* | 12 | 0
SMILES | FBW7 activator | MITF primary | TEAD-YAP inh | GPR151 activ
O=c1[nH]c(O)c(C=Nc2ccc([N+](=O)[O-])cc2)c(=O)[nH]1 | 0 | 5 | 0 | 0
Cn1c(SCC(N)=O)nnc1-c1cccc([N+](=O)[O-])c1 | 0 | -10 | -8 | -1
O=C(O)c1cccc(-c2cnn3c(NCc4cccs4)ccnc23)c1 | 0 | 8 | 94* | 2
O=C(Nc1nc2ccccc2s1)c1ccc(C(=O)c2ccccc2)o1 | 0 | -11 | 36* | -2
O=c1c2ccccc2c2ccccc2c(=O)n1-c1ccc(F)cc1 | 0 | -3 | -6 | -2
O=C(Nc1ccc(I)cc1)c1ccccc1C(=O)c1ncc[nH]1 | 0 | 7 | 11 | -1
O=C(NCCOc1ccccc1)c1ccc(Oc2ccc(C(F)(F)F)cc2[N+](=O)[O-])cc1 | 0 | -3 | 0 | -1
COc1ccc(C)cc1NS(=O)(=O)c1cccc(C(=O)O)c1 | 1.9* | 19 | -2 | 0
Cc1ccc(NC(=O)NCc2noc3ccccc23)nc1 | 0 | 4 | 4 | -1
O=C(COc1ccc(CO)cc1Br)Nc1ccccc1 | 0 | -7 | 55* | -2
Cc1ccc(C(=O)NC(=O)CSc2n[nH]c(N)n2)cc1 | 0 | -5 | -8 | -1
Cc1ccc(C(=O)Nc2ccccn2)cc1C | 0 | 18 | 44* | -10
O=C(COc1ccc(Cl)cc1)NCCSc1ccccn1 | 2.6* | 0 | -13 | 1
Cc1cc(NCCc2ccc(O)cc2)nc(Nc2ccc(-n3ccnc3)cc2)n1 | 0 | 5 | 42* | 3
CCN1CCN(Cc2nnnn2Cc2ccco2)CC1 | 0 | 10 | 17 | -1
O=C(N/N=C/c1cccc(O)c1)C1C2CCCCC21 (configuration not stated) | 0 | -4 | 60* | -1
COc1ccc([C@H]2C(C#N)=C(N)OC3=C2C(=O)CC(C)(C)C3)c([N+](=O)[O-])c1OC | 0 | 17 | -7 | 0
Cc1ccnc(NC(c2ccccc2C)c2ccc3cccnc3c2O)c1 (configuration not stated) | 0 | 17 | 90* | 0
CCN(CC)C(=O)C1=CC2([N+](=O)[O-])CN(CC(=O)O)CC([N+](=O)[O-])(C1)C2 (configuration not stated) | 0 | 9 | -1 | 2
COc1ccc(C2(C(=O)N3CCC(Nc4nc5c(c(=O)[nH]4)CCC5)CC3)CC2)cc1 | 1.9* | -2 | 1 | 0
CCOc1ccc(/C(O)=C2/C(=O)C(=O)N(CCN(C)C)C2c2ccc(Cl)cc2)cc1C (configuration not stated) | 0 | 4 | -1 | -1
COc1ccc(C2=NOC(C(=O)NCc3ccc(F)cc3)C2)cc1OC (configuration not stated) | 0 | 8 | 50* | 1
Cc1ccc(NC(=O)NN2CC(=O)NC2=O)cc1 | 0 | 11 | -73 | 3
CCN1CCN(CC(=O)c2cc(C)n(-c3cccc(C(F)(F)F)c3)c2C)CC1 | 0 | 63* | 0 | -1
NNC(=O)c1cc(-c2ccc3ccccc3c2)n[nH]1 | 0 | -11 | 5 | -3
OCCCCNCc1c(F)cccc1Cl | 0 | -9 | 4 | -1
Cc1cc(C)nc(-n2ncc(Cl)c(Cl)c2=O)n1 | 0 | 9 | 86* | -1
O=C(NCCc1ccccc1)C1(S(=O)(=O)c2ccc(Cl)cc2)CC1 | 2.0* | -24 | 3 | 0
O=C1N[C@@H](Cc2ccccc2)C(=O)N2CCN(C(=O)OCc3ccccc3)C[C@H]12 | 0 | 6 | 5 | 3

Screening data as filed in PubChem.
